Results filed as inconclusive are left out. A number with no mark means an inactive call. Calls of active or inactive are those of the source. Calls follow the shape of the dose curve; as a rule, active = well fitted cell-killing curve with a large enough effect; inconclusive = small, poorly fitted or top-dose-only effect, or effect the other way; inactive = no such curve, though single readings can be large or run the other way.
Potency is read from the fitted curve at half-maximal effect.

This test is described as follows: Quantitative High-Throughput drug screen in 47 multiple myeloma cell lines against the NCATS MIPE library collection: MM1R_ATCC cell viability assay (AID 1918981). Also: nearly all actives have a fitted effect of over 35% in size. The note with it: MM1R multiple myeloma cells, CellTiter-Glo viability, 48 h; series mostly up to 45.8 µM; viability (% of control): at the top concentration. The source says: PI: Beverly A. Mock Ph.D.
Laboratory of Cancer Biology and Genetics,
Center for Cancer Research, National Cancer Institute,
National Institute of Health, Bethesda, Maryland
Drug resistance and disease progression are common in multiple myeloma (MM) patients, underscoring the need for new therapeutic combinations. […] We hypothesized that effective combinations would reduce MYC expression and enhance p16 activity. […] These preclinical data identify potentially useful drug combinations for evaluation in drug-resistant MM and reveal potential mechanisms of combined drug sensitivity.
Described herein is the primary MIPE qHTS used to cherrypick compounds. Validated compounds were then further tested for potential synergistic activiy.
[1] Peat TJ, Gaikwad SM, Dubois W, Gyabaah-Kessie N, Zhang S, Gorjifard S, Phyo Z, Andres M, Hughitt VK, Simpson RM, Miller MA, Girvin AT, Taylor A, Williams D, D'Antonio N, Zhang Y, Rajagopalan A, Flietner E, Wilson K, Zhang X, Shinn P, Klumpp-Thomas C, McKnight C, Itkin Z, Chen L, Kazandijian D, Zhang J, Michalowski AM, Simmons JK, Keats J, Thomas CJ, Mock BA. Drug combinations identified by high-throughput screening promote cell cycle transition and upregulate Smad pathways in myeloma. Cancer Lett. 2023 Aug 1;568:216284. doi: 10.1016/j.canlet.2023.216284. Epub 2023 Jun 24. PMID: 37356470; PMCID: PMC10408729.
SEQUENCE No. (e.g., 1, 2, 3, etc.); […] (e.g., Cells, Incubation, Reagent, etc.); VALUE and DESCRIPTION.
1; Cells; 5 uL; white, solid bottom 1536-well Greiner assay plate.
2; Compounds; 23 nL; Kalypsis pin tool (Wako USA) equipped with a 1536-well pin head to transfer to the assay plates.
3; Incubation; 48 hours; 37C incubation.
4; Reagent;5uL; CellTiter Glo (Promega).
5; Detector; 425V; Luminescence; Viewlux PerkinElmer.
NOTES (numbers refer to Sequence numbers above)
1. The cell-based screening methods employed in this study were like those previously published. Briefly, the corresponding myeloma cell lines were screened in 1,536-well plates with 500 cells, 5-uL per well for inhibition of cell viability (assessed by measuring ATP levels with CellTiterGlo).
2. NCATS MIPE 4.0 library of approved and investigational drugs were added using the Kalypsis pin tool. Wells treated with DMSO only for 100% viability and media only for 0% viability were used as controls.
3. The assay plates were covered and incubated for 48 hours in a 37C, 5% CO2 incubator with controlled humidity.
4. After 48 hours, CellTilter-GloTM luminescent substrate mix (Promega) reagent was added to the assay plate and plates we incubated for 5 min at room temperature.
5. Signal was measured as median relative luminescence units on a ViewLux (PerkinElmer) multiplate reader.
[1] Heske CM, Davis MI, Baumgart JT, Wilson K, Gormally MV, Chen L, Zhang X, Ceribelli M, Duveau DY, Guha R, Ferrer M, Arnaldez FI, Ji J, Tran HL, Zhang Y, Mendoza A, Helman LJ, Thomas CJ. Matrix Screen Identifies Synergistic Combination of PARP Inhibitors and Nicotinamide Phosphoribosyltransferase (NAMPT) Inhibitors in Ewing Sarcoma. Clin Cancer Res. 2017 Dec 1;23(23):7301-7311. doi: 10.1158/1078-0432.CCR-17-1121. Epub 2017 Sep 12. PMID: 28899971; PMCID: PMC6636827.
For `CC#C[C@]1(O)CC[C@H]2[C@@H]3CCC4=CC(=O)CCC4=C3[C@@H](c3ccc(N(C)C)cc3)C[C@@]21C`, the Potency is 0.743 µM (active).

Turning to `NCCS(=O)(=O)O`, the “viability (% of control)” value is 109%.

With `CCCCc1oc2ccccc2c1C(=O)c1cc(I)c(OCCN(CC)CC)c(I)c1`, the Potency was 18.7 µM (active).

On to `Cn1c(=O)c2c(ncn2C)n(C)c1=O`, for which the “viability (% of control)” value is 91.6%.

For the compound `COc1ccc2[nH]cc(CCNC(C)=O)c2c1`, the Potency was 5.26 µM (active).

Regarding `COc1ccccc1OCCNCC(O)COc1cccc2[nH]c3ccccc3c12` (stereo not given), the Potency is 26.4 µM (active).

`CN(C)CCC=C1c2ccccc2C=Cc2ccccc21`: the Potency is 18.7 µM (active).

As to `CN(C)CCOC(c1ccccc1)c1ccccc1`, the “viability (% of control)” value is 106%.

As for `CC(C)(Oc1ccc(C2CC2(Cl)Cl)cc1)C(=O)O` (stereo not given), the Potency was 48.1 µM (active).

Regarding `COC(=O)Nc1nc2ccc(C(=O)c3cccs3)cc2[nH]1`, the Potency was 0.0418 µM (active).

Take `Cn1ccc2cc3c(cc21)CCN3C(=O)Nc1cccnc1`: the “viability (% of control)” value was 116%.

As for `CN1CCN(CCCN2c3ccccc3Sc3ccc(Cl)cc32)CC1`, the Potency was 26.4 µM (active).

As to `COc1cc2nc(N3CCN(C(=O)c4ccco4)CC3)nc(N)c2cc1OC`, the Potency is 26.4 µM (active).

`CN(C)C(=O)C(CCN1CCC(O)(c2ccc(Cl)cc2)CC1)(c1ccccc1)c1ccccc1`: the Potency was 20.9 µM (active).

For the compound `CC(=O)OCC(CCn1cnc2cnc(N)nc21)COC(C)=O`, the “viability (% of control)” value was 125%.

Regarding `Clc1ccc2nsnc2c1NC1=NCCN1`, the “viability (% of control)” value is 101%.

With `Cn1cnc2c1c(=O)[nH]c(=O)n2C`, the Potency was 18.7 µM (active).

As for `CC1COc2c(N3CCN(C)CC3)c(F)cc3c(=O)c(C(=O)O)cn1c23` (stereo not given), the “viability (% of control)” value was 120%.

Consider `COc1ccc2c(c1)c(CC(=O)O)c(C)n2C(=O)c1ccc(Cl)cc1`, for which the “viability (% of control)” value is 121%.

In the case of `CCCNCC(O)COc1ccccc1C(=O)CCc1ccccc1` (stereo not given), the “viability (% of control)” value is 84.2%.

For the compound `NC(CO)C(=O)NNCc1ccc(O)c(O)c1O` (stereo not given), the Potency is 11.8 µM (active).

With `Nc1nc2c(ncn2COC(CO)CO)c(=O)[nH]1`, the Potency is 20.9 µM (active).

As for `CC(C)Cc1ccc(C(C)C(=O)O)cc1` (stereo not given), the “viability (% of control)” value is 122% [at 23.2 µM].

In the case of `CCOC(=O)c1ncn2c1CN(C)C(=O)c1cc(F)ccc1-2`, the Potency is 18.7 µM (active).

With `Cc1ccc(-c2cc(C(F)(F)F)nn2-c2ccc(S(N)(=O)=O)cc2)cc1`, the Potency is 8.33 µM (active).

Consider `NC(=O)OCC(COC(N)=O)c1ccccc1`, for which the “viability (% of control)” value is 118%.

As for `O=C1c2c(O)ccc(O)c2C(=O)c2c(NCCNCCO)ccc(NCCNCCO)c21`, the Potency is 0.105 µM (active).

`CC(C(=O)O)c1cccc(C(=O)c2ccccc2)c1` (stereo not given): the Potency was 23.5 µM (active).

On to `C[C@](N)(Cc1ccc(O)c(O)c1)C(=O)O`, for which the Potency is 20.9 µM (active).

On to `NCCCCCC(=O)O`, for which the “viability (% of control)” value is 114%.

Consider `Cc1ccccc1N1C(=O)c2cc(S(N)(=O)=O)c(Cl)cc2NC1C` (stereo not given), for which the “viability (% of control)” value is 112%.

As to `CC(C)C(=O)Nc1ccc([N+](=O)[O-])c(C(F)(F)F)c1`, the Potency is 3.72 µM (active).

In the case of `O=C(CCCN1CCC(O)(c2ccc(Cl)cc2)CC1)c1ccc(F)cc1`, the “viability (% of control)” value is 96.8%.

In the case of `CN1CCC(=C2c3ccccc3C=Cc3ccccc32)CC1`, the Potency is 23.5 µM (active).

Take `CC(C)NCC(O)c1ccc(O)c(O)c1` (stereo not given): the Potency is 4.18 µM (active).

For `CC1(CN2CCC(n3c(=O)[nH]c4ccccc43)CC2)OCc2ccccc2-n2cccc21` (stereo not given), the Potency was 2.64 µM (active).

`O=c1[nH]cc(F)c(=O)[nH]1`: the Potency is 10.5 µM (active).

As to `CCC1(c2ccccc2)C(=O)NCNC1=O`, the “viability (% of control)” value is 117%.

Take `COc1ccc(C2CNC(=O)C2)cc1OC1CCCC1` (stereo not given): the “viability (% of control)” value is 148%.

In the case of `Cc1cn([C@H]2C[C@H](N=[N+]=[N-])[C@@H](CO)O2)c(=O)[nH]c1=O`, the “viability (% of control)” value was 87.7%.

For the origin of these results see PubChem BioAssay (NCATS).
